HT1080-NT tox = kills 2HG-producing HT-1080-NT fibrosarcoma cells; HT-1080-NT fibrosarcoma viability, CellTiter-Glo ATP luminescence, 48 h; Potency, µM (titrated, usually from 46.1 µM), usual class: cytotoxic; 360,000 tested, 1.6% active; AID 686970;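 also: NT is the 2HG producing partner of a matched IDH1 knockdown line; nearly all actives have a fitted effect of over 55% in size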
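Luminescent CellTiter-Glo readout after 48 hours of compound exposure at 37 degrees C defined viability of HT-1080-NT cells. Activity was normalized to DMSO wells and cell-free media wells; concentration-response curves were fitted and assigned curve classes.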
DT40 TDP1 no CPT = qHTS for Inhibitors of human tyrosyl-DNA phosphodiesterase 1 (TDP1): qHTS in cells in absence of CPT; AID 686978, 2013; 420,000 tested, 15% active; Potency, µM (series often up to 46.2 µM), actives largely listed as inhibitors; DT40 Tdp1-/- hTDP1 cells, no CPT, ATP luminescence, 48 h; also: nearly all actives have a fitted effect of over 55% in size
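Readout: luminescence from CellTiter-Glo after 30 min in the dark at RT. Cells: DT40 Tdp1-/- with stable hTDP1, 400/well. Exposure: compounds alone, ≥48 hr, 37 °C.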
HT1080 IDH1KD tx = kills HT-1080 cells with IDH1 knockdown | 360,000 tested, 2% active | Potency, µM (doses to about 46.1 µM), usual class: cytotoxic | AID 686971 | HT-1080 IDH1 knockdown viability, ATP luminescence, 48 h
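In this qHTS, HT-1080 cells depleted of IDH1 are exposed for 48 h at 37 °C to compound titrations. Toxicity is scored from CellTiter-Glo luminescence, with DMSO as full viability and medium alone as none.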
IL1B secr inh = inhibitors of inflammasome signaling (IL-1 beta secretion). THP-1 LPS/ATP IL-1B secretion, AlphaLISA, 16 h; hits give low values. activity change, % at 57.5 µM. 360,000 tested, 4.7% active. AID 743279; in the data active = activity change below about -50%; inconclusive = mostly about -30% to -49%
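THP-1 cells pretreated 1 hr with compounds (up to 57.5 uM final), then stimulated with LPS (250 ng/mL final) plus ATP (1.25 mM final); secreted IL-1B measured by AlphaLISA after 16 hr, decreased signal indicating inhibition.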
TDP1 cell CPT = DT40-hTDP1 cell growth loss with CPT; AID 686979; chicken DT40 Tdp1-/-;hTDP1 cells + 20 nM CPT, ATP luminescence, 48 h; 420,000 tested, 12% active; Potency, µM (series often up to 46.2 µM), actives largely listed as inhibitors; also: nearly all actives have a fitted effect of over 55% in size
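Cell growth measured by CellTiter-Glo luminescence after a minimum 48 h, 37 C compound exposure with 20 nM CPT in Tdp1-knockout DT40 cells stably expressing hTDP1, seeded 400/well; qHTS titration format.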
Large screens that a line does not name were inactive. Rows were chosen to be rich in hits. Some 19% of all compounds tested hit in one or more screens of this group. Unless noted, calls follow the shape of the dose curve; as a rule, active = well fitted curve in the direction sought with a large enough effect; inconclusive = small, poorly fitted or top-dose-only effect, or another doubt; inactive = no such curve, though single readings can be large; an effect the other way counts as inactive or inconclusive.

OC(CN1CCCCC1)c1ccc2c3c(cccc13)CC2 (configuration not stated)	none
CCCCCC1CC(CC(=O)NC(=S)Nc2ccc([N+](=O)[O-])cc2)C(=O)O1 (configuration not stated)	none
COc1cccc(Nc2nc(C(N)C(C)C)cs2)n1 (configuration not stated)	HT1080-NT tox inconclusive, DT40 TDP1 no CPT 23µM, TDP1 cell CPT 16µM (no result: IL1B secr inh)
CCOc1ccc(-n2cc(-c3ccccc3)c3c(NC4CCCC4)ncnc32)cc1	DT40 TDP1 no CPT 13µM, TDP1 cell CPT 15µM (no result: HT1080-NT tox, HT1080 IDH1KD tx, IL1B secr inh)
COC(=O)N/N=C/c1cn(CCCOc2ccccc2)c2ccccc12	DT40 TDP1 no CPT inconclusive, HT1080 IDH1KD tx inconclusive, TDP1 cell CPT 26µM
Cc1cccc(/C=C2\Sc3ccc(C(=O)N4CCC(C)CC4)cc3N(C)C2=O)c1	HT1080-NT tox inconclusive, DT40 TDP1 no CPT inconclusive, HT1080 IDH1KD tx inconclusive, IL1B secr inh -54.1, TDP1 cell CPT inconclusive
Oc1c(Cl)cc(Cl)cc1/C=N/c1nc(-c2ccc(Cl)cc2)cs1	DT40 TDP1 no CPT inconclusive
C=CCNC(=O)COC(=O)c1ccc(Cl)c(S(=O)(=O)N(Cc2ccccc2)c2ccccc2)c1	TDP1 cell CPT inconclusive
COc1ccc(C(=O)c2ccc3oc(-c4ccc(OC)cc4)c(-c4ccc(O)cc4)c3c2)cc1	DT40 TDP1 no CPT 9.2µM, TDP1 cell CPT inconclusive
CCOC(=O)c1c(NC(=O)CSc2nc3c(c(=O)n(C)c(=O)n3C)n2C(C)C)sc(C)c1C	none
Cc1sc2nc(CN(CCc3ccccc3)C(=O)c3ccco3)[nH]c(=O)c2c1C	TDP1 cell CPT inconclusive
CCOC(=O)C(Cc1ccccc1)c1ccnc2nc(N)nn12 (configuration not stated)	none
Cc1cc(C)c2[nH]c(=O)c(CN(Cc3cccs3)C(=S)NCc3ccco3)cc2c1	DT40 TDP1 no CPT 10.3µM, TDP1 cell CPT 13µM
CCCCC[C@H](O)/C=C/C=C\C=C\C=C\[C@@H](O)[C@@H](O)CCCC(=O)O	none (no result: HT1080-NT tox, HT1080 IDH1KD tx, IL1B secr inh)
COc1ccc2c(c1)OC(C)CN(CCNC(=O)C1CCOC1)C2 (configuration not stated)	none (no result: HT1080-NT tox, HT1080 IDH1KD tx, IL1B secr inh)
CC(Sc1nc(-c2ccccc2)cc(C(F)(F)F)n1)C(=O)O (configuration not stated)	TDP1 cell CPT inconclusive
C=C1C[C@@H]2C[C@@H]2CN(S(=O)(=O)c2ccc(C)cc2)[C@@H]1COCc1ccccc1	DT40 TDP1 no CPT 8.2µM, HT1080 IDH1KD tx inconclusive, TDP1 cell CPT 8.2µM
COc1cc(/C=C/C(C)=NNc2ccccc2)ccc1O	HT1080-NT tox inconclusive, DT40 TDP1 no CPT 4.11µM, HT1080 IDH1KD tx inconclusive, IL1B secr inh -93.5, TDP1 cell CPT 3.66µM
COc1ccc(C(=O)Nc2ccc(C)cn2)c(OC)c1	HT1080-NT tox inconclusive, DT40 TDP1 no CPT inconclusive, TDP1 cell CPT 21µM
Cc1ccccc1S(=O)(=O)NC(=O)C1(C)CCN1C(=O)CCc1ccc(Cl)cc1Cl (configuration not stated)	none
O=C(Cn1ccn(-c2ccc(F)c(F)c2)c(=O)c1=O)c1ccc(F)cc1	none (no result: HT1080-NT tox, HT1080 IDH1KD tx, IL1B secr inh)
CCCCC1=NN(C(=O)c2cccnc2)C(O)(C(F)(F)F)C1 (configuration not stated)	DT40 TDP1 no CPT 1µM, TDP1 cell CPT 1.5µM
COc1ccc(NC(=O)c2noc(C(C)C)c2[N+](=O)[O-])cc1	HT1080-NT tox 23µM, DT40 TDP1 no CPT inconclusive, HT1080 IDH1KD tx inconclusive, TDP1 cell CPT inconclusive
CCCCn1c(=NC(=O)c2ccco2)c(C(=O)OCC)cc2c(=O)n3ccccc3nc21	DT40 TDP1 no CPT 23.1µM, TDP1 cell CPT inconclusive
c1ccc(-c2nc3ccccc3n2C(c2ccccc2)c2nc3ccccc3[nH]2)cc1 (configuration not stated)	DT40 TDP1 no CPT inconclusive, TDP1 cell CPT inconclusive
Cc1ccc(C(CC(=O)N2CCOCC2)c2ccco2)cc1 (configuration not stated)	DT40 TDP1 no CPT inconclusive, IL1B secr inh inconclusive, TDP1 cell CPT 16µM
CN(Cc1ccccc1)C(=O)COC(=O)C1CCN(S(=O)(=O)c2ccc3c(c2)OCCO3)CC1	none
COc1ccccc1CNC(=O)c1cc(-c2ccccc2C)nn1CC1CC(c2cccnc2)=NO1 (configuration not stated)	DT40 TDP1 no CPT inconclusive, TDP1 cell CPT inconclusive
CC(C)C(NS(C)(=O)=O)c1nnc2n1CCN(Cc1ccnc3ccccc13)CC2 (configuration not stated)	TDP1 cell CPT inconclusive (no result: HT1080-NT tox, HT1080 IDH1KD tx, IL1B secr inh)
Nc1nc(CCl)nc(Nc2cccc3ccccc23)n1	HT1080-NT tox 0.52µM, DT40 TDP1 no CPT 3.3µM, HT1080 IDH1KD tx inconclusive, IL1B secr inh -100, TDP1 cell CPT inconclusive
Cc1ccc(C(C(=O)NCc2ccc(F)cc2)N(Cc2ccco2)C(=O)c2snc(C(N)=O)c2N)o1 (configuration not stated)	HT1080-NT tox inconclusive, DT40 TDP1 no CPT 15µM, IL1B secr inh -71, TDP1 cell CPT 15µM
CN1/C(=C\C(=S)NC(=O)c2ccccc2Cl)C(C)(C)c2ccccc21	DT40 TDP1 no CPT 4.6µM, IL1B secr inh -54, TDP1 cell CPT 7.3µM
CCOC(=O)C1Nc2c(cc(C(F)(F)F)cc2[N+](=O)[O-])C2c3ccccc3CC12 (configuration not stated)	DT40 TDP1 no CPT inconclusive, TDP1 cell CPT 18µM
Cc1ccccc1Cn1ccn(-c2ccc(F)c(F)c2)c(=O)c1=O	none (no result: HT1080-NT tox, HT1080 IDH1KD tx, IL1B secr inh)
O=C1C2C(c3ccccc3)CC=CC2[C@H](c2ccc3ccccc3c2)N1Cc1ccccc1 (some centres not stated)	DT40 TDP1 no CPT 23µM, TDP1 cell CPT 21µM
CN(C)CCCN(C(=O)COc1ccc(Cl)cc1)c1nc2cc3c(cc2s1)OCCO3	DT40 TDP1 no CPT inconclusive, IL1B secr inh -94
O=C(c1cccc(S(=O)(=O)N2CCc3ccccc3C2)c1)N1CCN(c2ccc(O)cc2)CC1	DT40 TDP1 no CPT 12µM, TDP1 cell CPT 15µM
COc1ccccc1C1CN(Cc2cccc3c2OCO3)Cc2ccccc2O1 (configuration not stated)	none (no result: HT1080-NT tox, HT1080 IDH1KD tx, IL1B secr inh)
COC(=O)C1=C(C)OC(N)=C(C#N)C1c1ccccc1F (configuration not stated)	none
CC(C)(C)C(=O)Nc1nnc(-c2ccncc2)o1	none

Bioassay records deposited in PubChem by National Center for Advancing Translational Sciences (NCATS).
